From the supplement of paper PMC6992640
± gives the standard deviation of the averaged measurements.

What was measured:
Test in all cases: cell viability (% of vehicle); higher = less cytotoxic
Details in all cases: 10 µM; 72 h
[1] = system: HCI01 (cells of a triple-negative basal-like breast cancer xenograft)
[2] = system: HCI03 (cells of an ER-positive luminal breast cancer xenograft)
[3] = system: HCI09 (cells of a triple-negative luminal androgen receptor type breast cancer xenograft)
[4] = system: HCI11 (cells of an ER-positive luminal breast cancer xenograft)
[5] = system: HCI13 (cells of an ER-positive luminal breast cancer xenograft)
[6] = system: HCI16 (cells of a triple-negative basal-like breast cancer xenograft)
[7] = system: UCD52 (cells of a triple-negative basal-like breast cancer xenograft)
[8] = system: WHIM2 (cells of a triple-negative basal-like breast cancer xenograft)
[9] = system: WHIM30 (cells of a triple-negative basal-like breast cancer xenograft)
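Also: PDX cells carrying CMV promoter-driven luciferase, viability read as total photon flux per second by IVIS imaging following D-luciferin, vehicle control 0.1% DMSO.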

SMILES | cell viability [1] | cell viability [2] | cell viability [3] | cell viability [4] | cell viability [5] | cell viability [6] | cell viability [7] | cell viability [8] | cell viability [9]
CC1CCc2cc(F)cc3c(=O)c(C(=O)O)cn1c23 (stereo not drawn) [Flumequine] | 92.8 ± 10 | 156 | 93.1 ± 7.6 | 118 | 117 ± 6.8 | 138 | 107 ± 5.8 | 98.4 ± 4.2 | 135 ± 15
CNCC(O)C(O)C(O)C(O)CO.Cc1c(Nc2ncccc2C(=O)O)cccc1C(F)(F)F [Flunixin Meglumin] | 135 ± 49 | 120 | 141 ± 44 | 103 | 133 ± 14 | 105 | 77.6 ± 16 | 130 ± 17 | 107 ± 2.9
CNC(=O)CN(CCN(CCN(CC(=O)[O-])CC(=O)NC)CC(=O)[O-])CC(=O)[O-].O.[Gd+3] [Gadodiamide] | 99.5 ± 27 | 111 | 99 ± 15 | 90.1 | 83.6 ± 8.9 | 112 | 104 ± 7.4 | 92.5 ± 29 | 94.5 ± 5.2
CCCc1nc(C)c2c(=O)nc(-c3cc(S(=O)(=O)N4CCN(CC)CC4)ccc3OCC)[nH]n12 [Vardenafil] | 98.2 ± 24 | 169 | 113 ± 14 | 97.3 | 102 ± 5.5 | 127 | 109 ± 12 | 97.77 ± 0.38 | 107 ± 1.9
Cc1cccc(C)c1OCC(C)N.Cl (stereo not drawn) [Mexiletine HCl] | 127 ± 27 | 110 | 120 ± 46 | 123 | 122 ± 26 | 188 | 120 ± 7 | 129 ± 14 | 147 ± 1.7
CO[C@H]1/C=C/O[C@@]2(C)Oc3c(C)c(O)c4c(c3C2=O)C(=O)/C(=C/NN2CCN(C)CC2)C(=C4O)NC(=O)/C(C)=C/C=C/[C@H](C)[C@H](O)[C@@H](C)[C@@H](O)[C@@H](C)[C@H](OC(C)=O)[C@@H]1C [Rifampin] | 86.5 ± 29 | 133 | 85.8 ± 2.5 | 94.5 | 108 ± 16 | 145 | 82.91 ± 0.51 | 64 ± 0.77 | 94.88 ± 0.76
CN(C)CCCN1c2ccccc2CCc2ccc(Cl)cc21.Cl [Clomipramine HCl] | 102 ± 22 | 108 | 74.2 ± 2.6 | 69.7 | 88.4 ± 10 | 88.4 | 61.1 ± 1.7 | 58 ± 1.1 | 94.4 ± 13
O=S(=O)(O)NC1CCCCC1 [Cyclamic acid] | 91.4 ± 14 | 118 | 94.4 ± 2 | 91.9 | 58.1 ± 1.3 | 121 | 88.7 ± 18 | 104 ± 13 | 106 ± 5.2
CC1C=CC=CC=CC=CC=CC=CC=CC(OC2OC(C)C(O)C(N)C2O)CC2OC(O)(CC(O)CC(O)C(O)CCC(O)CC(O)CC(=O)OC(C)C(C)C1O)CC(O)C2C(=O)O (stereo not drawn) [Amphotericin B] | 108 ± 19 | 116 | 105 ± 2.6 | 109 | 107 ± 18 | 107 | 82.2 ± 5.4 | 95.2 ± 23 | 127 ± 1.4
CCOc1ccc2ccccc2c1C(=O)NC1C(=O)N2C1SC(C)(C)C2C(=O)[O-].O.[Na+] (stereo not drawn) [Nafcillin Sodium] | 107 ± 8.4 | 139 | 109 ± 6 | 110 | 117 ± 9.9 | 105 | 96.1 ± 8.5 | 101 ± 3.8 | 140 ± 11
CC(=O)OCC(=O)C1(O)CCC2C3CCC4=CC(=O)CCC4(C)C3C(=O)CC21C (stereo not drawn) [Cortisone acetate] | 119 ± 17 | 130 | 119 ± 47 | 105 | 96.1 ± 13 | 140 | 106 ± 31 | 112 ± 19 | 119 ± 6.2
COc1cc2c(cc1OC)CC(=O)N(CCCN(C)CC1Cc3cc(OC)c(OC)cc31)CC2.Cl (stereo not drawn) [Ivabradine HCl] | 105 ± 7.9 | 121 | 100 ± 19 | 114 | 99.3 ± 3.9 | 97.9 | 85.7 ± 11 | 93.2 ± 17 | 123 ± 5.3
Cl.O=C1Cc2cc(CCN3CCN(c4nsc5ccccc45)CC3)c(Cl)cc2N1 [Ziprasidone HCl] | 45.7 ± 12 | 78.6 | 33.8 ± 21 | 57.8 | 45.9 ± 5.8 | 46.5 | 130 ± 9.5 | 38.1 ± 5.7 | 123 ± 11
CCCCOc1cc(C(=O)NCCN(CC)CC)c2ccccc2n1.Cl [Dibucaine (Cinchocaine) HCl] | 124 ± 13 | 154 | 92.3 ± 9.3 | 103 | 116 ± 5.1 | 101 | 68 ± 3.4 | 96.4 ± 5.9 | 109 ± 4.7
CS(=O)(=O)Nc1ccc([N+](=O)[O-])cc1Oc1ccccc1 [Nimesulide] | 146 ± 23 | 117 | 80.56 ± 0.45 | 104 | 109 ± 4.1 | 144 | 81.5 ± 15 | 107 ± 13 | 92.5 ± 2.9
CC(C)NCC(O)c1ccc(NS(C)(=O)=O)cc1.Cl (stereo not drawn) [Sotalol hydrochloride] | 102 ± 11 | 150 | 109 ± 2.9 | 111 | 126 ± 18 | 144 | 116 ± 4.6 | 110 ± 5.1 | 118 ± 2.6
COCCOC(=O)C1=C(C)NC(C)=C(C(=O)OC(C)C)C1c1cccc([N+](=O)[O-])c1 (stereo not drawn) [Nimodipine] | 136 ± 0.51 | 107 | 128 ± 25 | 115 | 87.6 ± 5.7 | 121 | 114 ± 5.1 | 132 ± 7.9 | 157 ± 28
Cl.c1ccc(CC2=NCCN2)cc1 [Tolazoline HCl] | 94.2 ± 1.9 | 100 | 92 ± 13 | 91.4 | 118 ± 8.5 | 115 | 92.7 ± 2.9 | 105 ± 5.3 | 87.3 ± 5
CC(=O)C1CCC2C3CC=C4CC(O)CCC4(C)C3CCC12C (stereo not drawn) [Pregnenolone] | 141 ± 20 | 126 | 76 ± 7 | 84.5 | 175 ± 44 | 111 | 75.4 ± 2.4 | 99 ± 3.8 | 116 ± 19

SMILES | cell viability [1] | cell viability [2] | cell viability [3] | cell viability [4] | cell viability [5] | cell viability [6] | cell viability [7] | cell viability [8] | cell viability [9]
Cl.NNc1nncc2ccccc12 [Hydralazine HCl] | 142 ± 22 | 131 | 113 ± 9.5 | 79.8 | 121 ± 7.1 | 180 | 162 ± 3.2 | 148 ± 5.5 | 151 ± 11
Cl.Cl.NCCc1cnc[nH]1 [Histamine 2HCl] | 118 ± 14 | 129 | 105 ± 8.2 | 105 | 124 ± 16 | 111 | 87.8 ± 4.6 | 81.3 ± 5.9 | 122 ± 5.2
CC12CCC3c4ccc(OC(=O)c5ccccc5)cc4CCC3C1CCC2O (stereo not drawn) [Estradiol Benzoate] | 123.5 ± 0.41 | 131 | 79.7 ± 1.4 | 84.7 | 191 ± 13 | 126 | 83.6 ± 14 | 132 ± 29 | 138 ± 13
CS(=O)(=O)O.CS(=O)(=O)O.N=C(N)c1ccc2cc(OC(=O)c3ccc(N=C(N)N)cc3)ccc2c1 [Nafamostat Mesylate(FUT-175)] | 110 ± 13 | 82 | 43.9 ± 4.1 | 82.1 | 95.5 ± 20 | 98.4 | 106 ± 13 | 100 ± 34 | 105 ± 13
CCCC(=O)[O-].[Na+] [Sodium butyrate] | 99.3 ± 20 | 85.5 | 89.8 ± 3.3 | 92.5 | 47.1 ± 5.4 | 91.9 | 73.7 ± 6.9 | 83.5 ± 18 | 119 ± 11
COC(=O)N(C)c1c(N)nc(-c2nn(Cc3ccccc3F)c3ncccc23)nc1N [Riociguat] | 122 ± 4.3 | 106 | 104 ± 5.6 | 114 | 94.87 ± 0.45 | 91.6 | 104 ± 2.9 | 97.2 ± 1.1 | 124 ± 14
O=C1C(=O)c2ccccc2C(O)=C1C1CCC(c2ccc(Cl)cc2)CC1 (stereo not drawn) [Atovaquone] | 81.6 ± 34 | 82.3 | 27.7 ± 4.7 | 54.9 | 50 ± 1.9 | 116 | 78.9 ± 15 | 99.7 ± 8.7 | 72.4 ± 1.9
CC(C)NCC(O)COc1ccc(CCOCC2CC2)cc1.Cl (stereo not drawn) [Betaxolol HCl] | 132 ± 2.2 | 134 | 107 ± 34 | 107 | 87 ± 6.8 | 149 | 74.2 ± 1.6 | 101 ± 15 | 117 ± 1.3
CNS(=O)(=O)CCc1ccc2[nH]cc(C3CCN(C)CC3)c2c1.Cl [Naratriptan] | 102 ± 13 | 127 | 96.7 ± 4.1 | 72.5 | 86.22 ± 0.42 | 105 | 103 ± 1.1 | 91.5 ± 8 | 109 ± 7.3
C=CC[C@@H]1/C=C(\C)C[C@H](C)C[C@H](OC)[C@H]2O[C@@](O)(C(=O)C(=O)N3CCCC[C@H]3C(=O)O[C@H](/C(C)=C/[C@@H]3CC[C@@H](O)[C@H](OC)C3)[C@H](C)[C@@H](O)CC1=O)[C@H](C)C[C@@H]2OC [Tacrolimus (FK506)] | 55.9 ± 45 | 112 | 50.6 ± 16 | 85.4 | 99.2 ± 6.4 | 92 | 83.4 ± 4.2 | 85.9 ± 20 | 166 ± 19
CCC1=CC2CN(C1)Cc1c([nH]c3ccccc13)C(C(=O)OC)(c1cc3c(cc1OC)N(C)C1C(O)(C(=O)OC)C(OC(C)=O)C4(CC)C=CCN5CCC31C54)C2.O=C(O)C(O)C(O)C(=O)O.O=C(O)C(O)C(O)C(=O)O (stereo not drawn) [Vinorelbine ditartrate] | 106 ± 17 | 112 | 65.2 ± 5.9 | 109 | 39 ± 7.7 | 122 | 55.7 ± 4 | 57.2 ± 2.2 | 95.5 ± 16
CC(=O)N[C@H](Cc1ccc2ccccc2c1)C(=O)N[C@H](Cc1ccc(Cl)cc1)C(=O)N[C@H](Cc1cccnc1)C(=O)N[C@@H](CO)C(=O)N[C@@H](Cc1ccc(O)cc1)C(=O)N[C@H](CCCNC(N)=O)C(=O)N[C@@H](CC(C)C)C(=O)N[C@@H](CCCNC(=N)N)C(=O)N1CCC[C@H]1C(=O)N[C@H](C)C(N)=O [Cetrorelix] | 111 ± 16 | 131 | 96.7 ± 19 | 102 | 190 ± 48 | 151 | 96.1 ± 7 | 122 ± 61 | 132 ± 7.8
OC[C@@H](O)[C@@H](O)[C@H](O)[C@@H](O)CO [D-Sorbitol] | 96 ± 11 | 118 | 107 ± 21 | 91.5 | 109 ± 4.5 | 120 | 96.3 ± 8 | 103 ± 2.6 | 120 ± 21
CCC(=C(CC)c1ccc(O)cc1)c1ccc(O)cc1 [Diethylstilbestrol] | 59.1 ± 40 | 95.7 | 61.4 ± 39 | 75.5 | 41 ± 12 | 107 | 78.3 ± 8.4 | 116 ± 51 | 83.8 ± 11
CC(=O)NC(CS)C(=O)O (stereo not drawn) [Acetylcysteine] | 91.6 ± 7.3 | 113 | 94.3 ± 16 | 90 | 97.3 ± 27 | 118 | 89.98 ± 0.47 | 124 ± 1.8 | 96.8 ± 14
N[C@@H](CCC(=O)N[C@@H](CS)C(=O)NCC(=O)O)C(=O)O [L-Glutathione Reduced] | 103 ± 5.7 | 115 | 107 ± 4 | 85.3 | 104 ± 6.7 | 113 | 99.8 ± 5.5 | 98.6 ± 5 | 131 ± 2.4
O=CC(O)C(O)C(O)CO (stereo not drawn) [Xylose] | 70.5 ± 35 | 96.1 | 91.8 ± 13 | 90.9 | 104 ± 18 | 108 | 83 ± 1.1 | 94.5 ± 4.8 | 129 ± 0.16
CN(CC=CC#CC(C)(C)C)Cc1cccc2ccccc12.Cl [Terbinafine HCl] | 93.6 ± 30 | 99 | 86.02 ± 0.12 | 81.6 | 73 ± 1.7 | 123 | 70.5 ± 7.4 | 62.8 ± 10 | 91.1 ± 1.7
